We go through 39 sequences from the supplement of paper PMC6555819.

The first assay relates to PPARg:RXRa IVT, anti-PPARg (NR concentration 270 nM, RXRa partner concentration 90 nM). Nature of the assay: PBM binding z-score (relative to random genomic background probes); higher = stronger binding; sequences stand for … in GC…GCGATTGACAGCGTAGAATGAAGG
The method in brief:
(§1)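 Custom Agilent 4×180K protein-binding microarrays carried double-stranded probes, each with a 34-nt variable region. These regions held direct-repeat seeds, single-nucleotide variants, half-site ablations and random human genomic background sequences. Ligand-free nuclear receptor dimers were incubated on the arrays for 1 h, antibodies against each partner (one per run) detected binding, and scanned fluorescence was regression-normalized. Binding z-scores take the random background probes as reference.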
With CCTGCTAGGTCATGGTTAGCTAATCTACAGTATG, the PBM binding z-score is 3.71.
The same measure, in the same setting: next, AATACAGGGTCACTAGGCCAGTGTAGGTACGAAT: 5.58; AGAACGAGGTCAATGAGTTGATAGCACGGGTGGC: 5.76; TCTAGCAGGCCAGAGGGTCACTCTAGAGGTACGG: 0.95.
On the same count and under the same terms, with CCTATTAGTTGACTATAAGGGCAACCGAAGCTCG the figure was 0.399; with ATCTCTAGGTAAAGATAGTTCAGTGCATGCAAAT, 1.49.
Still for that read-out and setting: next, CCTCGGCGGACAACAGGAGGTCAGAGCTGCCAGA: -0.463; AGAATGAGGGTAAGATCAGGGAAACAGAATACAT: 1.71; TCTATTTGTTGAAGGGCAACCGACGAGTCCGTTT: 1.08.
CGTCCAAGGTCAATACTAGGTCAGTGAAAGCATT came in with a PBM binding z-score of 5.
Still for that read-out and setting: next, GCTACTGGGGCATCAGCAGGTTACCATAACTTAA: 5.52.
Still for that read-out and setting: with CCTCCAAGGTCAGCAGGTCAGTGAAAGCGACGTG the figure was 3.16; with CCGACTGGGGCAGAAAGGTTACCATTCCATCCGG, 1.83.
In turn, CCTACTTGGTCAAGGTCACACACGCTATAGGTAC returned a PBM binding z-score of 3.56.
CCTGCTAGGTGAATGGTCAGCTAAAGCAGCTCGC gave a PBM binding z-score of 2.62.
Turning to TCTTGTAGATCAAAAGTTAAGAAAGCCGAAGCCT, the PBM binding z-score came to 0.791.
The same measure, in the same setting: with CCTTACGGGTCACGCCAGGTTATAGCATCGGAGT the figure was 4.83; with GCGACTGGGGCAAAGCAGGTTAACATAAGGTTGG, 3.42; with GCGACTGCGGCAAAGCAGGTTACCATAAGGTTGG, -0.26.
Sequence TAGCCTAGGTCAGATCGGGCCAATATACGCTATA gave a PBM binding z-score of 1.37.
On the same count and under the same terms, with AGAACGAGGGCACGTTGAGTTGATAGCAGAGTAG the figure was 3.75; with ACAAGCAGGCCAAGTTTGGGTCACTCAAACAAAG, 1.59; with ATCTCTAGGTAACAAGTTCAGTGAAAGAGAGGAC, 3.2.
Still for that read-out and setting: with ACTTACGGGTCATCGAGGTTATAGCACGCGTATA the figure was 4.16.
On to CCGACTGGGGCAGAAAGGCTACCATACCATCCGG, for which the PBM binding z-score amounted to 0.918.
On the same count and under the same terms, with ACTTGCAGGCCAAGTTTGGGTCACTCAAACAAAG the figure was 1.92.
Still for that read-out and setting: with AGAACGAGGGCAATGAGTTGTTAGCACGGGTGGC the figure was 2.66.
On the same count and under the same terms, next, CCTTACGGGTCAAGGTTATAGGACGGGTGGTACG: 3.64.
In turn, CCTTACAGGTCACTCCAGGTTATAGCATCGGAGT displayed a PBM binding z-score of 4.23.
Still for that read-out and setting: next, TCTACTAGGTCAGTTGGTCAGCTAACGAGCTGCC: 6.43; TAGCCTAGGTGAGATCGGGCCAGTATACGCTATA: 1.07; TGTCAAAGTTCAAAGGTAACGGAAGTATCCACAC: 4.88.
Consider TCATAAAGGTAAAGGTGAAAGTCGAACGATATGA, for which the PBM binding z-score was found to be 3.1.
Regarding ACCGAAAGGTCGAGGTGAGTATAGAGAAAGGGAA, the PBM binding z-score is 2.17.
The same measure, in the same setting: with GATACAGGCTCAAGGCCAGAGTACGCGTATTGAT the figure was -0.511.
The same measure, in the same setting: next, TCTTGTAGATCAAGCAGGTTAAGACAGCCTGAGT: 0.85; TCGAGTAGGTTACCAATGGAGCATTCAGCTTTCT: 2.37; TTACCAAGGTGCGCTGAGGTCGTTGATCCAACTC: 0.111.
On to TAGCCGAGGTCAGATCGGGCCAGTATACGCTATA, for which the PBM binding z-score amounted to 2.23.

The next assay relates to PPARg DBDmut:RXRa IVT, anti-PPARg (DBD mutation: PPARg1 K132A/R137A, NR concentration 270 nM, RXRa partner concentration 90 nM). The assay is described as above. In outline: as §1
Consider CCTGCTAGGTCATGGTTAGCTAATCTACAGTATG, for which the PBM binding z-score stood at 1.31.
Same read-out and setting: next, AATACAGGGTCACTAGGCCAGTGTAGGTACGAAT: 1.71.
Still for that read-out and setting: next, AGAACGAGGTCAATGAGTTGATAGCACGGGTGGC: 1.71.
On the same count and under the same terms, with TCTAGCAGGCCAGAGGGTCACTCTAGAGGTACGG the figure was -0.508; with CCTATTAGTTGACTATAAGGGCAACCGAAGCTCG, 0.358.
Regarding ATCTCTAGGTAAAGATAGTTCAGTGCATGCAAAT, the PBM binding z-score stood at 1.11.
CCTCGGCGGACAACAGGAGGTCAGAGCTGCCAGA: the PBM binding z-score was -0.701.
On the same count and under the same terms, next, AGAATGAGGGTAAGATCAGGGAAACAGAATACAT: 1.14.
TCTATTTGTTGAAGGGCAACCGACGAGTCCGTTT returned a PBM binding z-score of 1.34.
Still for that read-out and setting: with CGTCCAAGGTCAATACTAGGTCAGTGAAAGCATT the figure was 0.518; with GCTACTGGGGCATCAGCAGGTTACCATAACTTAA, 0.447; with CCTCCAAGGTCAGCAGGTCAGTGAAAGCGACGTG, -0.182.
The same measure, in the same setting: with CCGACTGGGGCAGAAAGGTTACCATTCCATCCGG the figure was -1; with CCTACTTGGTCAAGGTCACACACGCTATAGGTAC, 0.858.
In turn, CCTGCTAGGTGAATGGTCAGCTAAAGCAGCTCGC returned a PBM binding z-score of -0.739.
The same measure, in the same setting: next, TCTTGTAGATCAAAAGTTAAGAAAGCCGAAGCCT: 1.09.
For CCTTACGGGTCACGCCAGGTTATAGCATCGGAGT, the PBM binding z-score is 0.182.
Same read-out and setting: next, GCGACTGGGGCAAAGCAGGTTAACATAAGGTTGG: -0.747; GCGACTGCGGCAAAGCAGGTTACCATAAGGTTGG: -0.756; TAGCCTAGGTCAGATCGGGCCAATATACGCTATA: -0.296.
AGAACGAGGGCACGTTGAGTTGATAGCAGAGTAG displayed a PBM binding z-score of 0.741.
The same measure, in the same setting: next, ACAAGCAGGCCAAGTTTGGGTCACTCAAACAAAG: -0.817.
Still for that read-out and setting: next, ATCTCTAGGTAACAAGTTCAGTGAAAGAGAGGAC: 1.03.
The same measure, in the same setting: next, ACTTACGGGTCATCGAGGTTATAGCACGCGTATA: 1.78; CCGACTGGGGCAGAAAGGCTACCATACCATCCGG: -0.746; ACTTGCAGGCCAAGTTTGGGTCACTCAAACAAAG: 0.338.
AGAACGAGGGCAATGAGTTGTTAGCACGGGTGGC displayed a PBM binding z-score of 0.326.
For the sequence CCTTACGGGTCAAGGTTATAGGACGGGTGGTACG, the PBM binding z-score worked out at 0.411.
On the same count and under the same terms, with CCTTACAGGTCACTCCAGGTTATAGCATCGGAGT the figure was 0.516; with TCTACTAGGTCAGTTGGTCAGCTAACGAGCTGCC, 1.78.
Same read-out and setting: with TAGCCTAGGTGAGATCGGGCCAGTATACGCTATA the figure was -0.934; with TGTCAAAGTTCAAAGGTAACGGAAGTATCCACAC, 1.63; with TCATAAAGGTAAAGGTGAAAGTCGAACGATATGA, 1.14.
Still for that read-out and setting: with ACCGAAAGGTCGAGGTGAGTATAGAGAAAGGGAA the figure was 0.276.
GATACAGGCTCAAGGCCAGAGTACGCGTATTGAT: the PBM binding z-score was -0.646.
TCTTGTAGATCAAGCAGGTTAAGACAGCCTGAGT: the PBM binding z-score worked out at 0.703.
Same read-out and setting: with TCGAGTAGGTTACCAATGGAGCATTCAGCTTTCT the figure was -0.0505; with TTACCAAGGTGCGCTGAGGTCGTTGATCCAACTC, -0.817; with TAGCCGAGGTCAGATCGGGCCAGTATACGCTATA, 0.311.
